Drawing on PubChem BioAssay (NCI), this text covers growth for seven compounds.

Some test systems named below: NCI-H23 lung; NCI-H226 lung; NCI-H322M lung; HOP-62 NSCLC; NCI-H460 lung; HOP-92 NSCLC; NCI-H522 lung; A549/ATCC NSCLC; 786-0 renal; COLO 205 colon; DU-145 prostate; K-562 leukemia; MALME-3M melanoma; MDA-MB-231 breast; RXF 393 renal; SF-268 CNS; SF-295 CNS; SF-539 CNS; UACC-257 melanoma; M14 melanoma.
What all share (assay): NCI-60 one-dose screen, 48 h (100 = growth as untreated, 0 = no growth, -100 = all killed)
Common to all, as to details: 10 µM

Molecules are shown by their SMILES. The panel holds about 83,000 compounds, 20% with a hit somewhere; the sample as a whole holds those more often.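 Values shown are percent growth following 48 h exposure of cells in 96-well plates to a single concentration of compound; below 10 was considered active.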 Unmarked numbers belong to inactive results. Calls of active or inactive are those of the source.

For the compound `O=C(CCl)Nc1ccc(Cl)cc1`, the growth in the experiment with NCI-H23 lung was 28.4%; in the experiment on NCI-H226 lung, 50.7%; in the experiment on NCI-H322M lung it was 78.3%; with HOP-62 NSCLC, 75.1%; in the experiment with NCI-H460 lung, 99.8%; with HOP-92 NSCLC, 57.8%. For the same compound, the growth with NCI-H522 lung was -96.3% (active); in the experiment on A549/ATCC NSCLC, 85.1%; in the experiment on 786-0 renal, 44.7%; in the experiment with COLO 205 colon it was 52.3%; in the experiment with DU-145 prostate, 76.1%; with K-562 leukemia, 19.4%. Further, the growth is 28% in the experiment with MALME-3M melanoma; 46.7% with MDA-MB-231 breast; 35.2% in the experiment on RXF 393 renal; 41.9% in the experiment on SF-268 CNS; 68.8% with SF-295 CNS; 105% in the experiment on SF-539 CNS. Moreover, the growth is 69.9% with UACC-257 melanoma and 47.1% in the experiment on M14 melanoma.
Turning to `O=[N+]([O-])/C=C/c1ccc(Cl)cc1[N+](=O)[O-]`, the growth with NCI-H23 lung was 65.6%; with NCI-H226 lung it was 89.5%; in the experiment on NCI-H322M lung, 96.6%; in the experiment on HOP-62 NSCLC, 62.9%; with NCI-H460 lung, 58.4%; in the experiment with HOP-92 NSCLC, 92.3%. The growth in the experiment with NCI-H522 lung was 42.9%; with A549/ATCC NSCLC, 85.4%; in the experiment with 786-0 renal, 28.3%; in the experiment on COLO 205 colon, -20.9% (active); with DU-145 prostate, 75.2%; in the experiment with K-562 leukemia, 9.32% (active). Further, the growth with MALME-3M melanoma is 96.3%; in the experiment on MDA-MB-231 breast, 58.2%; in the experiment on RXF 393 renal, -94.7% (active); in the experiment with SF-268 CNS it was 59.1%; with SF-295 CNS, 91.6%; with SF-539 CNS, -35.3% (active). Further, the growth in the experiment on UACC-257 melanoma was 89.3%; in the experiment with M14 melanoma, 55.3%.
For the compound `CS(=N)(=O)CCC(N)C(=O)O` (stereo not given), the growth was 95.2% with NCI-H23 lung; 101% in the experiment on NCI-H226 lung; 108% in the experiment on NCI-H322M lung; 98.3% with HOP-62 NSCLC; 112% in the experiment with NCI-H460 lung; 106% with HOP-92 NSCLC. The growth was 96.9% in the experiment on NCI-H522 lung; 97.8% with A549/ATCC NSCLC; 102% with 786-0 renal; 122% in the experiment with COLO 205 colon; 122% in the experiment with DU-145 prostate; 97.2% in the experiment on K-562 leukemia. Besides, the growth with MALME-3M melanoma was 103%; in the experiment with MDA-MB-231 breast, 109%; in the experiment on SF-268 CNS it was 119%; in the experiment on SF-295 CNS, 97.1%; in the experiment with SF-539 CNS, 109%; in the experiment with UACC-257 melanoma, 105%. Also, the growth in the experiment on M14 melanoma is 108%.
For the compound `CN(CCCl)c1ccc(/C=C/C2=[N+](C)c3ccccc3C2(C)C)cc1`, the growth was 9.42% (active) in the experiment on NCI-H23 lung; 46.6% with NCI-H226 lung; 46.7% with NCI-H322M lung; 41.1% with HOP-62 NSCLC; 17.7% in the experiment on NCI-H460 lung; 31.1% with HOP-92 NSCLC. The growth is 30.4% with NCI-H522 lung; 31.8% in the experiment with A549/ATCC NSCLC; 57.6% in the experiment on 786-0 renal; -7.09% (active) in the experiment with COLO 205 colon; 28.9% with DU-145 prostate; 26.9% in the experiment with K-562 leukemia. Also, the growth with MALME-3M melanoma is 23.5%; in the experiment with MDA-MB-231 breast, 21.1%; with RXF 393 renal, 82.3%; in the experiment on SF-268 CNS, 31.8%; with SF-295 CNS, 45.5%; in the experiment with SF-539 CNS, 14.4%. Further, the values for the growth with UACC-257 melanoma and in the experiment with M14 melanoma were 30.8% and 37.4%, respectively.
Consider `NC(=O)c1cc([N+](=O)[O-])c(Cl)c([N+](=O)[O-])c1Cl`, for which the growth in the experiment on NCI-H23 lung was 25.6%; in the experiment on NCI-H226 lung, 59.7%; with NCI-H322M lung it was 98.3%; with HOP-62 NSCLC, 35.9%; in the experiment on NCI-H460 lung it was 72.2%; in the experiment with HOP-92 NSCLC, -52.2% (active). For the same compound, the growth with NCI-H522 lung was -82.4% (active); in the experiment with A549/ATCC NSCLC it was 89.6%; with 786-0 renal, 13.2%; in the experiment with COLO 205 colon it was -54.1% (active); with K-562 leukemia, 8.14% (active); in the experiment on MALME-3M melanoma, -51.5% (active). In addition, the growth in the experiment on MDA-MB-231 breast was 1.49% (active); in the experiment with RXF 393 renal it was -89.6% (active); in the experiment on SF-295 CNS it was 95.5%; in the experiment on SF-539 CNS it was 5% (active); in the experiment with UACC-257 melanoma, -29.2% (active); in the experiment on M14 melanoma, -21.9% (active).
For the compound `O=[N+]([O-])c1ccc(N(CCO)CCO)c2c1no[n+]2[O-]`, the growth was 10.1% in the experiment with NCI-H23 lung; 0.462% (active) in the experiment with NCI-H226 lung; -16% (active) in the experiment on NCI-H322M lung; -34.1% (active) in the experiment on HOP-62 NSCLC; -26.2% (active) in the experiment on NCI-H460 lung; -35.5% (active) in the experiment on HOP-92 NSCLC. Besides, the growth with NCI-H522 lung was -62% (active); in the experiment on A549/ATCC NSCLC it was 4% (active); in the experiment on 786-0 renal it was -31.5% (active); in the experiment with COLO 205 colon it was -93.3% (active); with DU-145 prostate it was -44.5% (active); in the experiment with K-562 leukemia, -55.9% (active). Moreover, the growth in the experiment on MALME-3M melanoma is -38.2% (active); with MDA-MB-231 breast, -12% (active); with RXF 393 renal, -21.4% (active); with SF-268 CNS it was -17.6% (active); in the experiment with SF-295 CNS it was -23.2% (active); in the experiment with SF-539 CNS, -59.8% (active). Further, the growth in the experiment on UACC-257 melanoma is 12.1%; in the experiment with M14 melanoma, -32.4% (active).
Regarding `COC1CC2C=C(C)/C=C/C=C/C(=O)NC(c3ccccc3)C/C=C/CCC(O)CC(=O)C2=C1O` (stereo not given), the growth with NCI-H23 lung is -73.5% (active); in the experiment on NCI-H226 lung, -61.6% (active); in the experiment with NCI-H322M lung, -92.8% (active); with HOP-62 NSCLC, -91.6% (active); in the experiment on NCI-H460 lung, -73.3% (active); in the experiment on HOP-92 NSCLC it was -86.6% (active). Besides, the growth in the experiment with A549/ATCC NSCLC is -82.7% (active); in the experiment with 786-0 renal, -94.3% (active); with COLO 205 colon it was -79.1% (active); in the experiment on DU-145 prostate it was -85.6% (active); in the experiment with K-562 leukemia, -52.2% (active); with MALME-3M melanoma it was -84.5% (active). The growth in the experiment with MDA-MB-231 breast was -74.8% (active); in the experiment with RXF 393 renal it was -90.6% (active); in the experiment on SF-268 CNS, -78.3% (active); in the experiment on SF-295 CNS, -89.3% (active); with SF-539 CNS, -99.4% (active); with M14 melanoma, -95.7% (active).
